Experimental data taken from PubChem BioAssay (Tox21).
Values joined by “and” are separate entries in the source; they are usually repeats but may differ in a detail not shown here. Equal entries are not always repeated. Records with an inconclusive call do not appear. A call without a number means that no potency is given here. A structure can be active in one record and inactive in another. Active and inactive are the calls of the source. Unless noted, calls come from the whole dose curve; as a rule, active = well fitted curve in the direction sought with a large enough effect in the repeat runs; inconclusive = weak or mixed curves; inactive = no such curve, though single readings can be large; an effect the other way counts as inactive or inconclusive.

Legend:
[1] = qHTS assay to identify small molecule agonists of the hypoxia (HIF-1) signaling pathway - cell viability counter screen (AID 1224844; calls by dose curve; note: nearly all actives have a fitted effect of over 50% in size; note: potency is the fitted concentration of half-maximal effect)
Method in brief: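 Luminescent ATP content (CellTiter-Glo, 30 min, room temperature) served as the viability measure in HRE-bla ME-180 cells exposed to compounds for 17 hrs in low-serum medium (0.5% dialyzed FBS).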

[2] = qHTS assay to identify small molecule agonists of H2AX (AID 1224845; active = well fitted activation curve with a large enough effect in the signal ratio in the repeat runs, not every such curve was filed as active; the % refers to the signal ratio)
Method in brief: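 Wild-type CHO-K1 cells, plated overnight, exposed 3hr at 37C to 15 concentrations (0.76% DMSO final). Lysed, then HTRF anti-pH2AX (S139) cryptate and anti-H2AX-d2 antibodies, 24 hr room temperature; 665/620 nm emission read.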

[3] = qHTS assay to identify small molecule agonists of the hypoxia (HIF-1) signaling pathway (AID 1224846; active = well fitted activation curve with a large enough effect in the signal ratio in the repeat runs, not every such curve was filed as active; the % refers to the signal ratio)
Method in brief: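 Measured by blue/green FRET after loading CCF4-AM: beta-lactamase expressed from a hypoxia response element in ME-180 cells. Test agents were delivered in DMSO and left 17 hrs; cells had been plated 5 hrs earlier in low-serum (0.5% dialyzed FBS) medium.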

[4] = qHTS assay to identify small molecule agonists of H2AX - cell viability counter screen (AID 1224847; calls by dose curve; note: nearly all actives have a fitted effect of over 30% in size; note: potency is the fitted concentration of half-maximal effect)
Method in brief: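 CHO-K1 wt, 1000 cells/well, o/n 37C; cpds 15 conc, 3 h 37C, 0.76% DMSO; CellTiter-Glo, 30 min RT, luminescence.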

[5] = qHTS assay to identify small molecule antagonists of the estrogen related receptor (ERR) signaling pathway from Tox21 library (AID 1224848); note: nearly all actives have a fitted effect of over 50% in size; note: potency is the fitted concentration of half-maximal effect
Method in brief: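 ERR reporter cell line (from NTP) seeded 2,000 cells/well, rested 6 h at 37 C/5% CO2, then pin-dosed with compounds in DMSO. After 18 h at 37 C, ONE-Glo added; luminescence read after 30 min at room temperature.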

[6] = qHTS assay to identify small molecule agonists of the estrogen related receptor (ERR) signaling pathway from Tox21 library (AID 1224849; calls by dose curve; note: nearly all actives have a fitted effect of over 15% in size); settings: ERR reporter cell line, ONE-Glo luciferase, 18 h
Method in brief: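 We plated ERR reporter cells, waited 6 h, added compounds in DMSO by pin tool and incubated them 18 h at 37 C. ONE-Glo was then added and luminescence read after 30 min.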

[7] = qHTS RealTime-Glo MT Cell Viability Assay in HepG2 cells - 24 hour (AID 1224867); note: nearly all actives have a fitted effect of over 50% in size
Method in brief: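 Tox21 10K library screened in qHTS format on HepG2 cells carrying RealTime-Glo reagents. Compounds were added after a 5 h preincubation, and the luminescent signal from continuous culture was measured repeatedly during 40 h treatment.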

[8] = qHTS RealTime-Glo MT Cell Viability Assay in HEK293 cells - 32 hour (AID 1224868); note: nearly all actives have a fitted effect of over 50% in size; note: potency is the fitted concentration of half-maximal effect
Method in brief: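 Luminescence generated by NanoLuc from substrate produced by living HEK293 cells served as the viability signal. Each value reflects the reading at its stated time point during continuous 40 h compound exposure at 37 C.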

[9] = A CellTox Green Cytotoxicity Assay to monitor cytotoxicity in HEK293 cells - 0 hour (AID 1224869); note: nearly all actives have a fitted effect of over 50% in size
Method in brief: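 Each value comes from one timepoint of a single continuous run in which HEK293 cells with CellTox Green were exposed to compound for up to 40 h at 37 C, dye fluorescence rising with cell death.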

[10] = qHTS RealTime-Glo MT Cell Viability Assay in HepG2 cells - 40 hour (AID 1224870); note: nearly all actives have a fitted effect of over 50% in size; note: potency is the fitted concentration of half-maximal effect
Method in brief: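 HepG2 cells (600/well) mixed with RealTime-Glo MT reagent, settled 5 h at 37 C/5% CO2 before compound addition. Nonlytic NanoLuc luminescence from viable-cell prosubstrate reduction read repeatedly during 40 h treatment at 37 C.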

SMILES	Potency [1]	Potency [2]	outcome [3]	Potency [4]	Potency [5]	activity change, positive = activation ([6]; at 92.4 µM (top of the series))	Potency [7]	Potency [8]	Potency [9]	Potency [10]	activity change, positive = activation ([6]; at 42.5 µM (top of the series))
O=[N+]([O-])c1cc(Cl)c(Cl)cc1Cl	inactive	inactive	inactive	inactive	inactive	0.191% (inactive)	inactive	inactive	inactive	inactive	–
C[Si](Cn1cncn1)(c1ccc(F)cc1)c1ccc(F)cc1	inactive	inactive	inactive	104 µM (active)	28.2 µM (active) and 30.6 µM (active)	-66.3% (inactive) and -52.8% (inactive)	inactive	25.4 µM (active) and 21.9 µM (active)	inactive	inactive	–
ClCc1ccccc1Cl	inactive	inactive	inactive	inactive	inactive	8.41% (inactive)	–	inactive	inactive	inactive	–
CCCCCCCCCCCCN(C)C	inactive	inactive	inactive	inactive	inactive	3.27% (inactive)	inactive	inactive	inactive	inactive	–
CCCC(C)(COC(N)=O)COC(=O)NC(C)C (stereo not drawn)	inactive	inactive	inactive	inactive	inactive	-2.02% (inactive)	inactive	inactive	inactive	inactive	0.487% (inactive)
CCCSP(=S)(OCC)Oc1ccc(SC)cc1 (stereo not drawn)	inactive	inactive	inactive	inactive	inactive	2.16% (inactive)	inactive	inactive	inactive	inactive	–
O=C(O)C(F)(F)C(F)(F)C(F)(F)C(F)(F)C(F)(F)F	inactive	inactive	inactive	inactive	–	–	inactive	inactive	inactive	inactive	–
O=C(Cc1ccccc1)OCCc1ccccc1	inactive	inactive	inactive	inactive	inactive	-0.535% (inactive)	inactive	inactive	inactive	inactive	–
CC1(C)CC(=O)CC(C)(C)N1[O]	inactive	inactive	inactive	inactive	inactive	-0.242% (inactive)	inactive	inactive	inactive	inactive	–
COc1cc(CC(C)N)c(OC)cc1Br (stereo not drawn)	inactive	inactive	inactive	inactive	inactive	-12.2% (inactive)	inactive	–	inactive	inactive	–
O=C(O)c1ccc(=O)[nH]c1	inactive	inactive	inactive	inactive	inactive	–	inactive	inactive	inactive	inactive	5.02% (inactive)
C=CCOCC1CO1 (stereo not drawn)	inactive	inactive	inactive	inactive	inactive	-3.54% (inactive)	–	inactive	inactive	inactive	–
O=C(O)COc1cc(Cl)c(Cl)cc1Cl	inactive	inactive	inactive	inactive	inactive	-7.72% (inactive) and -14.1% (inactive)	inactive	inactive and 15.5 µM (active)	inactive	inactive	–
C=CCc1ccccc1O	inactive	inactive	inactive	inactive	inactive	0.524% (inactive)	inactive	–	inactive	inactive	–
Clc1ccccc1	inactive	inactive	inactive	inactive	–	5.28% (inactive)	inactive	inactive	inactive	inactive	–
CN1C(=O)CN=C(c2ccccc2)c2cc([N+](=O)[O-])ccc21	inactive	inactive	inactive	inactive	–	–	inactive	inactive	inactive	inactive	–
N#CC1(N=NC2(C#N)CCCCC2)CCCCC1	inactive	inactive	inactive	inactive	inactive	-5.87% (inactive)	inactive	inactive	inactive	inactive	–
CON(C)C(=O)Nc1ccc(Cl)cc1	inactive	inactive	inactive	inactive	–	–	inactive	inactive	inactive	inactive	–
O=C=NC1CCCCC1	inactive	inactive	inactive	inactive	inactive	–	inactive	inactive	inactive	inactive	–
CCCC[N+](CCCC)(CCCC)CCCC	inactive	inactive	inactive	inactive	inactive	-11.1% (inactive)	inactive	–	inactive	inactive	–
O=C([O-])c1ccccn1.O=C([O-])c1ccccn1.O=C([O-])c1ccccn1.[Cr+3]	inactive	inactive	inactive	inactive	–	–	inactive	inactive	inactive	inactive	–
COc1ccc(C(O)(c2cncnc2)C2CC2)cc1 (stereo not drawn)	inactive	inactive	inactive	inactive	inactive	1.33% (inactive)	inactive	inactive	inactive	inactive	–
CC(C)(C)NCC(O)c1ccccc1Cl (stereo not drawn)	inactive	inactive	inactive	inactive	inactive	–	–	inactive	inactive	inactive	4.93% (inactive)
NC(=S)c1c(Cl)cccc1Cl	inactive	inactive	inactive	inactive	–	–	inactive	inactive	inactive	inactive	–
CCc1cnc(C2=NC(C)(C(C)C)C(=O)N2)c(C(=O)O)c1 (stereo not drawn)	inactive	inactive	inactive	inactive	–	–	inactive	inactive	inactive	inactive	–

SMILES	Potency [1]	Potency [2]	outcome [3]	Potency [4]	Potency [5]	activity change, positive = activation ([6]; at 92.4 µM (top of the series))	Potency [7]	Potency [8]	Potency [9]	Potency [10]	activity change, positive = activation ([6]; at 42.5 µM (top of the series))
CCCCNC(=O)OCC#CI	48.7 µM (active)	inactive	inactive	50.2 µM (active) and 101 µM (active)	68.2 µM (active)	-71.4% (inactive) and -29.5% (inactive)	–	24.4 µM (active) and 24.5 µM (active)	inactive	4.87 µM (active) and 2.19 µM (active)	–
CN1CC[C@]23c4c5ccc(O)c4O[C@H]2[C@@H](O)C=C[C@H]3[C@H]1C5	inactive	inactive	inactive	inactive	inactive	1.06% (inactive)	inactive	inactive	inactive	inactive	–
NNCCO	inactive	inactive	inactive	inactive	inactive	–	–	inactive	inactive	inactive	–
NP(N)(=O)NC(=O)c1ccc(F)cc1	inactive	inactive	inactive	inactive	inactive	–	inactive	inactive	inactive	inactive	-0.0729% (inactive)
Clc1ccc(Cl)c(Cl)c1	inactive	inactive	inactive	inactive	inactive	-0.809% (inactive) and 5.15% (inactive)	–	inactive	inactive	inactive	–
CC(C)(C)NCC(O)c1cc(Cl)c(N)c(C(F)(F)F)c1 (stereo not drawn)	inactive	inactive	inactive	inactive	inactive	–	inactive	inactive	inactive	inactive	-0.267% (inactive)
CCCCOC(=O)CCC(=O)OCCCC	inactive	inactive	inactive	inactive	inactive	0.0296% (inactive)	–	inactive	inactive	inactive	–
Oc1cccc(Cl)c1	inactive	inactive	inactive	inactive	inactive	1.9% (inactive)	inactive	inactive	inactive	inactive	–
C1CS1	inactive	inactive	inactive	inactive	inactive	-0.221% (inactive)	inactive	inactive	inactive	inactive	–
CCCCCl	inactive	inactive	inactive	inactive	inactive	-0.331% (inactive)	inactive	inactive	inactive	inactive	–
c1ccc2c(c1)sc1ccccc12	inactive	inactive	inactive	inactive	inactive	-4.7% (inactive)	inactive	inactive	inactive	inactive	0.495% (inactive)
COc1cc(C[C@@H](C)N)c(OC)cc1Br	inactive	inactive	inactive	inactive	inactive	-15.6% (inactive)	inactive	inactive	inactive	inactive	–
O=S(=O)(c1ccccc1)c1ccccc1	inactive	inactive	inactive	inactive	inactive	–	inactive	inactive	inactive	inactive	–
C=CCOC(=O)C(C)(C)OC(=O)c1cc(-n2c(=O)cc(C(F)(F)F)n(C)c2=O)ccc1Cl	inactive	inactive	inactive	inactive	26.8 µM (active)	-42.4% (inactive)	inactive	–	inactive	inactive	–
Clc1ccc2ccccc2c1	inactive	inactive	inactive	inactive	–	–	inactive	–	inactive	inactive	–
CCN(C(C)=O)c1cccc(-c2ccnc3c(C#N)cnn23)c1	inactive	inactive	inactive	inactive	–	–	inactive	inactive	inactive	inactive	–
OC[P+](CO)(CO)CO	44.2 µM (active) and inactive	inactive	inactive	inactive	–	–	inactive	inactive	inactive	inactive	–
CCOP(=O)(SC(C)CC)N1CCSC1=O (stereo not drawn)	inactive	inactive	inactive	inactive	–	–	inactive	inactive	inactive	inactive	–
O=S(=O)(Cl)Cl	inactive	inactive	inactive	inactive	–	–	inactive	–	inactive	inactive	–
CCOC(=O)NC(O)C(Cl)(Cl)Cl (stereo not drawn)	inactive	inactive	inactive	inactive	–	–	inactive	inactive	inactive	inactive	–
CC[N+]1(CCOC(=O)C(O)(c2ccccc2)c2ccccc2)CCCCC1	inactive	inactive	inactive	inactive	–	–	inactive	inactive	inactive	inactive	–
CC(CC(C(N)=O)(c1ccccc1)c1ccccc1)N(C)C (stereo not drawn)	inactive	inactive	inactive	inactive	–	–	inactive	inactive	inactive	inactive	–
c1ccc2c(c1)-c1cccc3cccc-2c13	inactive	inactive	inactive	inactive	–	–	inactive	inactive	inactive	inactive	–
Nc1ccccc1C(=O)OCC(O)CO (stereo not drawn)	inactive	inactive	inactive	inactive	–	–	inactive	inactive	inactive	inactive	–
